In PubChem BioAssay AID1159580 (chemical genetic matrix, 2015):
In all, about 5,500 compounds went through this assay and about 2,000 (36%) were called active. Roughly 18% stayed inconclusive and do not appear here. No stated cut-off is given here; in the data, active means normalized growth mostly below about 0.91 (no sharp cut-off); inconclusive means no clear call, values can overlap the other calls; inactive means mostly above about 0.92. This is one part of the list.

Experiment: chemical genetic growth profiling, strain panel (AID 1159580);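 further: tested at 20 µM; growth read once vehicle control cultures reached saturation at 30 °C; 1 = growth at the plate median or of vehicle wells; lower values mean less growth of the strain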
Conditions: growth OD
[1] = S. cerevisiae deletion strains, locus YAL013W, strain DEP1, hits give low values
[2] = S. cerevisiae deletion strains, locus YBR229C, strain ROT2, hits give low values
[3] = S. cerevisiae deletion strains, locus YCL061C, strain MRC1, hits give low values
[4] = S. cerevisiae deletion strains, locus YDL101C, strain DUN1, hits give low values
[5] = S. cerevisiae deletion strains, locus YDR150W, strain NUM1, hits give low values
[6] = S. cerevisiae deletion strains, locus YEL061C, strain CIN8, hits give low values
[7] = S. cerevisiae deletion strains, locus YGR078C, strain PAC10, hits give low values
[8] = S. cerevisiae deletion strains, locus YHR030C, strain SLT2, hits give low values
[9] = S. cerevisiae deletion strains, locus YHR087W, strain rtc3, hits give low values
[10] = S. cerevisiae deletion strains, locus YJR043C, strain POL32, hits give low values
[11] = S. cerevisiae deletion strains, locus YJR075W, strain HOC1, hits give low values
[12] = S. cerevisiae deletion strains, locus YLR039C, strain RIC1, hits give low values
[13] = S. cerevisiae deletion strains, locus YLR058C, strain SHM2 (second series), hits give low values
[14] = S. cerevisiae deletion strains, locus YLR085C, strain ARP6, hits give low values
[15] = S. cerevisiae deletion strains, locus YLR262C, strain YPT6, hits give low values
[16] = S. cerevisiae deletion strains, locus YML094W, strain GIM5, hits give low values
[17] = S. cerevisiae deletion strains, locus YMR219W, strain ESC1, hits give low values
[18] = S. cerevisiae deletion strains, locus YMR263W, strain SAP30, hits give low values
[19] = S. cerevisiae deletion strains, locus YNL153C, strain GIM3, hits give low values
[20] = S. cerevisiae deletion strains, locus YNL298W, strain CLA4 (second series), hits give low values
[21] = S. cerevisiae deletion strains, locus YNL322C, strain KRE1, hits give low values
[22] = S. cerevisiae deletion strains, locus YNR030W, strain Alg12, hits give low values
[23] = S. cerevisiae deletion strains, locus YOL006C, strain TOP1, hits give low values
[24] = S. cerevisiae deletion strains, locus YPL055C, strain LGE1, hits give low values
[25] = S. cerevisiae deletion strains, locus YPL241C, strain CIN2, hits give low values
[26] = S. cerevisiae deletion strains, locus YPR135W, strain CTF4, hits give low values
[27] = S. cerevisiae strains, strain wild type, hits give low values

Measured: normalized growth

CSc1cccc(NC(=S)N=CN(C)C)c1
inactive: [1] 0.977 | [2] 1.01 | [3] 0.954 | [4] 0.944 | [5] 0.974 | [6] 0.997 | [7] 0.977 | [8] 0.882 | S. cerevisiae deletion strains, locus YJL187C, strain SWE1, hits give low values 0.988 | [10] 0.961 | [11] 1.05 | [13] 1.03 | [15] 0.932 | [16] 0.96 | [17] 1 | [18] 0.983 | S. cerevisiae deletion strains, locus YNL128W, strain TEP1, hits give low values 0.962 | [19] 0.963 | [21] 1 | [22] 0.958 | [24] 1.02 | [25] 0.898 | [26] 0.787 | [27] 0.933
active: [9] 1.12 [resistant] | [12] 0.73 | [14] 0.618 | [20] 0.798 | [23] 0.393

Cc1cc(Oc2ccc(C(F)(F)F)cc2NS(C)(=O)=O)cc(C)c1Cl
active: [8] 0.802 | S. cerevisiae deletion strains, locus YLR113W, strain HOG1, hits give low values 0.75 | S. cerevisiae deletion strains, locus YPL256C, strain CLN2, hits give low values 0.827
inactive: S. cerevisiae deletion strains, locus YAR019C, strain CDC15, hits give low values 0.992 | S. cerevisiae deletion strains, locus YBL105C, strain PKC1, hits give low values 0.988 | S. cerevisiae deletion strains, locus YBR135W, strain CKS1, hits give low values 0.995 | S. cerevisiae deletion strains, locus YBR136W, strain MEC1, hits give low values 0.991 | S. cerevisiae deletion strains, locus YBR160W, strain CDC28, hits give low values 0.988 | S. cerevisiae deletion strains, locus YDL017W, strain CDC7, hits give low values 0.982 | S. cerevisiae deletion strains, locus YDL028C, strain MPS1, hits give low values 0.998 | [4] 0.979 | S. cerevisiae deletion strains, locus YDL108W, strain KIN28, hits give low values 0.995 | S. cerevisiae deletion strains, locus YDL132W, strain cdc53, hits give low values 0.989 | S. cerevisiae deletion strains, locus YDL214C, strain PRR2, hits give low values 0.961 | S. cerevisiae deletion strains, locus YDR052C, strain DBF4, hits give low values 0.996 | S. cerevisiae deletion strains, locus YDR054C, strain cdc34, hits give low values 0.995 | S. cerevisiae deletion strains, locus YDR226W, strain ADK1, hits give low values 0.979 | S. cerevisiae deletion strains, locus YDR477W, strain SNF1, hits give low values 0.978 | S. cerevisiae deletion strains, locus YER123W, strain YCK3, hits give low values 0.95 | S. cerevisiae deletion strains, locus YER133W, strain GLC7, hits give low values 0.974 | S. cerevisiae deletion strains, locus YFL009W, strain cdc4, hits give low values 0.995 | S. cerevisiae deletion strains, locus YFL029C, strain CAK1, hits give low values 0.981 | S. cerevisiae deletion strains, locus YFR003C, strain YPI1, hits give low values 0.986 | S. cerevisiae deletion strains, locus YFR019W, strain FAB1, hits give low values 0.984 | S. cerevisiae deletion strains, locus YFR028C, strain CDC14, hits give low values 0.995 | S. cerevisiae deletion strains, locus YGR040W, strain KSS1, hits give low values 0.985 | S. cerevisiae deletion strains, locus YGR052W, strain FMP48, hits give low values 0.986 | S. cerevisiae deletion strains, locus YGR092W, strain DBF2, hits give low values 0.889 | S. cerevisiae deletion strains, locus YHR079C, strain IRE1, hits give low values 0.873 | S. cerevisiae deletion strains, locus YHR082C, strain KSP1, hits give low values 1.03 | S. cerevisiae deletion strains, locus YHR205W, strain SCH9, hits give low values 0.902 | S. cerevisiae deletion strains, locus YIL147C, strain SLN1, hits give low values 0.993 | S. cerevisiae deletion strains, locus YJL095W, strain BCK1, hits give low values 0.891 | S. cerevisiae deletion strains, locus YJL128C, strain PBS2, hits give low values 0.947 | S. cerevisiae deletion strains, locus YJL157C, strain FAR1, hits give low values 0.963 | S. cerevisiae deletion strains, locus YJR016C, strain ILV3, hits give low values 0.986 | S. cerevisiae deletion strains, locus YJR066W, strain TOR1 (second series), hits give low values 0.928 | S. cerevisiae deletion strains, locus YJR066W, strain TOR1, hits give low values 1.01 | S. cerevisiae deletion strains, locus YKL048C, strain ELM1, hits give low values 0.985 | S. cerevisiae deletion strains, locus YKL067W, strain YNK1, hits give low values 0.957 | S. cerevisiae deletion strains, locus YKL101W, strain HSL1, hits give low values 0.961 | S. cerevisiae deletion strains, locus YKL193C, strain SDS22, hits give low values 0.989 | S. cerevisiae deletion strains, locus YKL203C, strain TOR2, hits give low values 1.02 | S. cerevisiae deletion strains, locus YLR133W, strain CKI1, hits give low values 0.96 | S. cerevisiae deletion strains, locus YLR403W, strain SFP1, hits give low values 0.939 | S. cerevisiae deletion strains, locus YML070W, strain DAK1, hits give low values 0.931 | S. cerevisiae deletion strains, locus YMR001C, strain CDC5, hits give low values 0.989 | S. cerevisiae deletion strains, locus YMR205C, strain PFK2 (second series), hits give low values 0.972 | S. cerevisiae deletion strains, locus YMR277W, strain FCP1, hits give low values 0.991 | S. cerevisiae deletion strains, locus YNL006W, strain LST8, hits give low values 0.983 | S. cerevisiae deletion strains, locus YNL020C, strain ARK1, hits give low values 0.914 | S. cerevisiae deletion strains, locus YNL161W, strain CBK1, hits give low values 0.985 | S. cerevisiae deletion strains, locus YNL183C, strain NPR1, hits give low values 0.981 | S. cerevisiae deletion strains, locus YNL207W, strain RIO2, hits give low values 0.987 | S. cerevisiae deletion strains, locus YNL222W, strain SSU72, hits give low values 0.996 | S. cerevisiae deletion strains, locus YNL307C, strain MCK1 (second series), hits give low values 0.939 | S. cerevisiae deletion strains, locus YOL078W, strain AVO1, hits give low values 0.995 | S. cerevisiae deletion strains, locus YOL136C, strain PFK27, hits give low values 0.939 | S. cerevisiae deletion strains, locus YOR061W, strain CKA2, hits give low values 0.923 | S. cerevisiae deletion strains, locus YOR119C, strain RIO1, hits give low values 1.04 | S. cerevisiae deletion strains, locus YOR231W, strain MKK1, hits give low values 0.902 | S. cerevisiae deletion strains, locus YOR329C, strain SCD5, hits give low values 0.984 | S. cerevisiae deletion strains, locus YPL031C, strain PHO85, hits give low values 0.971 | S. cerevisiae deletion strains, locus YPL153C, strain RAD53, hits give low values 0.981 | S. cerevisiae deletion strains, locus YPL204W, strain HRR25, hits give low values 0.947 | S. cerevisiae deletion strains, locus YPL209C, strain IPL1, hits give low values 0.987 | S. cerevisiae deletion strains, locus YPR025C, strain CCL1, hits give low values 0.993 | S. cerevisiae deletion strains, locus YPR106W, strain ISR1, hits give low values 0.985 | S. cerevisiae deletion strains, locus YPR111W, strain DBF20, hits give low values 0.973 | S. cerevisiae deletion strains, strain NNK1, hits give low values 0.984 | S. cerevisiae deletion strains, strain TSCII, hits give low values 0.993

COc1ccc(CCNc2ccc(C(F)(F)F)cc2N)cc1OC
inactive: [1] 1 | [2] 0.998 | [3] 1 | [4] 0.974 | S. cerevisiae deletion strains, locus YDL134C, strain PPH21, hits give low values 1.02 | [5] 0.911 | [6] 1.02 | [7] 0.985 | [8] 0.903 | [9] 1.04 | [10] 0.996 | [11] 1.02 | [12] 0.988 | [13] 1.01 | [14] 0.961 | [15] 0.946 | [16] 0.972 | [17] 0.994 | [18] 0.918 | [19] 0.988 | [20] 0.966 | [21] 1.01 | [22] 0.974 | [23] 1.01 | [24] 0.893 | [25] 0.93 | [26] 0.842 | [27] 1.01
